Compounds with a hit are over-represented: about 2.8% of the library has one in this group of screens.
Pol kappa inh – DNA polymerase kappa (human) inhibition | Q9UBT6 | purified Pol kappa, fluorescent DNA synthesis assay, 10 min | Potency, µM (series often up to 107 µM), for inactives: at the highest dose activity, negative = inhibition, hits mostly inhibitors | actives 0.53% (n = 400,000) | AID 588579; also: potency is read from the fitted curve at half-maximal effect; % is scaled to controls: 0 for no effect and ±100 for the full control effect
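Fluorescent qHTS in 1536-well format: enzyme (10 nM) and compound sat 15 min at room temperature before 50 nM substrate (final) was added. Signal taken at 0 and 10 min; no-enzyme buffer wells were negative controls.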
POLH inh – DNA polymerase eta (human) inhibition | recombinant Pol eta, fluorescent DNA replication assay | Potency, µM (titrated, usually from 114 µM), for inactives: top-dose activity change, negative = inhibition, usual class: inhibitors | actives 1.2% (n = 390,000) | AID 588591; also: potency is read from the fitted curve at half-maximal effect; % is scaled to controls: 0 for no effect and ±100 for the full control effect
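Pol eta (10 nM) was preincubated with compounds for 15 min at room temperature, after which fluorescent replication substrate (50 nM final) was added to start the reaction. Fluorescence was read kinetically at 0 and 10 min.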
FEN1 inhibitor – human FEN1 inhibition. P39748. Potency, µM (titrated, usually from 114 µM), inactives show at the top dose activity change, negative = inhibition, most hits filed as inhibitors. actives 0.35% (n = 390,000). Recombinant FEN1 flap cleavage, fluorescence, 15 min; also: potency is read from the fitted curve at half-maximal effect; % is scaled to controls: 0 for no effect and ±100 for the full control effect; nearly all actives have a fitted effect of over 65% in size
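FEN1 at 10 nM preincubated with compounds 15 min at room temperature, then flap DNA substrate added at 50 nM final. Signal read at 0 and 15 min; concentration-response fitted with four-parameter Hill equation.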
POLI inh – inhibitors of human DNA polymerase iota | Potency, µM (top dose mostly 115 µM), inactives show at the top dose activity, negative = inhibition, hits mostly inhibitors | actives 1% (n = 390,000) | AID 588590 | Pol iota fluorescent replication assay, 10 min; also: potency is read from the fitted curve at half-maximal effect
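Pol iota at 10 nM preincubated 15 min with compounds at room temperature; reaction started with fluorescent substrate, 50 nM final. Fluorescence read kinetically at 0 and 10 min; buffer-only wells as negative control.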
POLB inh – DNA polymerase beta (human) inhibition; Pol beta primer extension/strand displacement, fluorescence kinetic; Potency, µM (titrated, usually from 114 µM), inactives show at the highest dose activity change, negative = inhibition, usual class: inhibitors; AID 485314; actives 1.3% (n = 340,000); also: potency is read from the fitted curve at half-maximal effect; % is scaled to controls: 0 for no effect and ±100 for the full control effect
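Curves were derived by four-parameter Hill fits of normalized qHTS data. The kinetic fluorescent primer-extension read was taken at 0 and 10 min after 50 nM substrate, following a 15 min room-temperature preincubation of 10 nM enzyme with compounds.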
PI5P4Ka inh – inhibitors of human PI5P4K alpha; max response, %; PI5P4Kalpha enzyme, ADP-Glo luminescence, 60 min; stronger effect = lower value; AID 652105; actives 1.2% (n = 330,000); active = max response of -50% or lower; inconclusive = between -30% and -50%; inactive = -30% or higher; also: value at the top dose of about 77 µM; % is scaled to controls: 0 for no effect and ±100 for the full control effect
Target sequence (P48426 whole entry, looked up): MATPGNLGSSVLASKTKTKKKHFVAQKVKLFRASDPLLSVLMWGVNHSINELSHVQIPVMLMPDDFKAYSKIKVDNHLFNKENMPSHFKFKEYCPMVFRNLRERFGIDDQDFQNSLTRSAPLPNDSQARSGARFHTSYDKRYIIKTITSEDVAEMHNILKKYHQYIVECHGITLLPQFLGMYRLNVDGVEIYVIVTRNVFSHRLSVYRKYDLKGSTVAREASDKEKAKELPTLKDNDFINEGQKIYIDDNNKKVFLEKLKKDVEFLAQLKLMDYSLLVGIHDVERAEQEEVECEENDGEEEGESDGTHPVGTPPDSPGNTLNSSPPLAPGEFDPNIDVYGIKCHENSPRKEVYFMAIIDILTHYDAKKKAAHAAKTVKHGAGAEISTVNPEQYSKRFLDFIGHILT
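ADP-Glo luminescence end-point after a 60 min room-temperature kinase reaction. PI5P4Kalpha and substrate in HEPES pH 7.4 buffer with EGTA, 0.1% CHAPS and 5% DMSO; ATP at 5 microM final.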
Numbers without * were called inactive; [ ] = another dose, or the depositor's remark. Unless noted, calls follow the shape of the dose curve; as a rule, active = well fitted curve in the direction sought with a large enough effect; inconclusive = small, poorly fitted or top-dose-only effect, or another doubt; inactive = no such curve, though single readings can be large; an effect the other way counts as inactive or inconclusive.

What do the screens show for `CCOC(=O)C1CCN(C(c2ccc(C)cc2)c2c(O)cc(C)n(CCOC)c2=O)CC1` (stereo unspecified)?
Pol kappa inh: -1.9%[60.1 µM]; POLH inh: -19.8%; FEN1 inhibitor: -2.4%; POLI inh: 4.9%; POLB inh: -0.9%

Results for O=C(CC(=O)c1cc(Cl)ccc1O)c1ccccc1 ?
Pol kappa inh: -1.9%; POLH inh: -11.3%; FEN1 inhibitor: -25.3%; POLI inh: 12.5%; POLB inh: -10.7%

How did CCOC(=O)C1=C(C)N=c2s/c(=C\c3ccc(OCC(=O)O)cc3)c(=O)n2C1c1ccccc1OC (stereo unspecified) do in these assays?
Pol kappa inh: -6.1%; POLH inh: 39.8µM*; FEN1 inhibitor: 79.4µM*; POLI inh: 16.6%; POLB inh: 12.5%; PI5P4Ka inh: -9.7

Results for COc1ccc(CC2=CC(=O)c3ccccc3C2=O)cc1 ?
Pol kappa inh: -10.7%; POLH inh: inconclusive; FEN1 inhibitor: inconclusive; POLI inh: 10µM*; POLB inh: -1.8%; PI5P4Ka inh: inconclusive

What do the screens show for `COc1cccc2cc(/C(C)=N/Nc3nc(-c4cc(C)ccc4C)cs3)c(=O)oc12`?
Pol kappa inh: -7.7%; POLH inh: 50.1µM*; FEN1 inhibitor: 24.9%; POLI inh: -15.3%; POLB inh: 39.8µM*

Results for N=C1/C(=C\c2ccc(SCc3ccccc3)o2)C(=O)N=C2SC(CC(=O)N3CCOCC3)=NN12 ?
Pol kappa inh: inconclusive; POLH inh: 56.2µM*; FEN1 inhibitor: -15.1%; POLI inh: 10µM*; POLB inh: inconclusive; PI5P4Ka inh: -28.2

How did CCCC(=O)O[C@]1(C(=O)CCl)[C@H](C)C[C@@H]2[C@H]3CCC4=CC(=O)C=C[C@]4(C)[C@@]3(F)C(=O)C[C@@]21C do in these assays?
Pol kappa inh: -1.1%[19.4 µM]

Results for N#Cc1c(-c2ccccc2)cc(-c2ccc3c(c2)OCO3)[nH]c1=O ?
Pol kappa inh: 2.1%; POLH inh: -15.0%; FEN1 inhibitor: -1.1%; POLI inh: 17.1%; PI5P4Ka inh: -10.2

How did CCc1nc2c(OCCOc3ccc(F)cc3)cccn2c1N(C)C(=O)CC(C)C do in these assays?
PI5P4Ka inh: 2.4

Results for C#CCOCCOCCOCCNc1nc(N2CCN(C(=O)CCCCCCCCCCNC(=O)[C@H](CCCCN)n3cc(CCCC(=O)O)nn3)CC2)nc(N2CCN(C(=O)CCCCCCCCCCNC(=O)[C@H](CCCN=C(N)N)n3cc(C[C@@H](C)CC)nn3)CC2)n1 ?
Pol kappa inh: 11.7%; POLH inh: inconclusive; FEN1 inhibitor: inconclusive; POLI inh: -6.1%; PI5P4Ka inh: inconclusive

What do the screens show for `CC(=O)N1c2ccc(S(=O)(=O)N3CCCCC3)cc2CC1C(=O)NCc1ccccc1C` (stereo unspecified)?
Pol kappa inh: 11.4%; POLH inh: -11.2%; FEN1 inhibitor: -2.5%; POLI inh: 25.5%; POLB inh: 1.9%; PI5P4Ka inh: 2.2

How did O=C(CSc1ccc(-c2ccco2)nn1)c1cccc([N+](=O)[O-])c1 do in these assays?
Pol kappa inh: inconclusive; POLH inh: inconclusive; FEN1 inhibitor: -30.3%; POLI inh: 12.6µM*; POLB inh: 28.2µM*; PI5P4Ka inh: -64.4*

Results for O=c1c2oc3nc4c(cc3c2ncn1CCCc1ccccc1)CCCC4 ?
Pol kappa inh: -8.2%; POLH inh: -6.2%; FEN1 inhibitor: -9.3%; POLI inh: -20.6%[58.9 µM]; POLB inh: -1.5%; PI5P4Ka inh: 0.8

What do the screens show for `Fc1cccc(Nc2nc(-c3ccncc3)nc3ccccc23)c1`?
Pol kappa inh: -22.5%; POLH inh: 14.1µM*; FEN1 inhibitor: 12.2%; POLI inh: inconclusive; POLB inh: 12.6µM*; PI5P4Ka inh: -6.7

How did CCOC(=O)c1ccc(NC(=O)c2ccc(CN3C(=O)CCn4nc(C)cc43)cc2)cc1 do in these assays?
Pol kappa inh: 3.1%; POLH inh: -2.4%; FEN1 inhibitor: 0.3%; POLI inh: 19.5%; POLB inh: 0.9%

Results for N#Cc1c(-c2ccncc2)c2c([nH]c1=S)CCCC2 ?
Pol kappa inh: -19.4%; POLH inh: -0.3%; FEN1 inhibitor: -2.4%; POLI inh: -1.5%; POLB inh: -11.7%; PI5P4Ka inh: -59.6*

How did Cc1ccccc1NC(=O)c1sc2nc(-c3ccncc3)ccc2c1N do in these assays?
Pol kappa inh: -16.1%; POLH inh: -19.7%; FEN1 inhibitor: -4.3%; POLI inh: -12.7%; POLB inh: inconclusive

What do the screens show for `O=C(O)COc1ccccc1C(Nc1cccnc1)c1cc(Cl)c2cccnc2c1O` (stereo unspecified)?
Pol kappa inh: inconclusive; POLH inh: 79.4µM*; FEN1 inhibitor: inconclusive; POLI inh: inconclusive; POLB inh: -29.3%; PI5P4Ka inh: -64.5*

How did CC(C)(C)C(=O)OCOP(=O)(OCOC(=O)C(C)(C)C)C(C)(Oc1ccc(O)cc1)P(=O)(OCOC(=O)C(C)(C)C)OCOC(=O)C(C)(C)C do in these assays?
Pol kappa inh: 35.5µM*

How did COc1cccc2c1C(=O)c1c(O)c3c(c(O)c1C2=O)C[C@@](O)(C(=O)CO)C[C@@H]3OC1C[C@@H](N)[C@H](O)[C@H](C)O1 (stereo partly specified) do in these assays?
Pol kappa inh: 17.8µM*

Results for CCCC(=O)O[C@]1(C(=O)COC(C)=O)CC[C@H]2C3C[C@H](F)C4=CC(=O)C=CC4(C)[C@@]3(F)[C@@H](O)CC21C (stereo partly specified) ?
Pol kappa inh: -0.1%[19.4 µM]

Results for CCCOc1cccc(C2C(C(=O)c3cc4ccccc4o3)=C(O)C(=O)N2c2cc(C)on2)c1 (stereo unspecified) ?
Pol kappa inh: -2.9%; POLH inh: -13.1%; FEN1 inhibitor: 10.8%; POLI inh: 8.3%; POLB inh: 1.8%; PI5P4Ka inh: -1.2

What do the screens show for `COc1ccc(NC(=O)NC(C)(C(F)(F)F)C(F)(F)F)cc1`?
Pol kappa inh: -13.8%; POLH inh: inconclusive; FEN1 inhibitor: 12.3%; POLI inh: inconclusive; POLB inh: 1.0%; PI5P4Ka inh: inconclusive

What do the screens show for `Cc1cc(SCC(=O)N/N=C/c2ccc(O)c(O)c2)c(C)cc1Br`?
Pol kappa inh: -21.3%; POLH inh: -21.2%; FEN1 inhibitor: -22.4%; POLI inh: inconclusive; POLB inh: 15.8µM*; PI5P4Ka inh: -1.6

How did Cn1nc(C(=O)NCCCN2CCCCC2)c2c1-c1ccccc1S(=O)(=O)C2 do in these assays?
Pol kappa inh: -9.9%; POLH inh: -7.9%; FEN1 inhibitor: -14.8%; POLI inh: 2.9%; POLB inh: -8.6%; PI5P4Ka inh: 3.4

What do the screens show for `O=C(CN1C(=O)c2ccccc2S1(=O)=O)NCCSCc1ccco1`?
Pol kappa inh: -24.9%; POLH inh: -1.4%; FEN1 inhibitor: 12.5%; POLI inh: 100µM*; POLB inh: 5.3%

Screens deposited in PubChem BioAssay by National Center for Advancing Translational Sciences (NCATS).
